In PubChem BioAssay AID1345085 (National Center for Advancing Translational Sciences (NCATS), 2018):
Results filed as inconclusive are left out. Values without a mark were called inactive. Activity calls are given as the source filed them. Calls follow the shape of the dose curve; as a rule, active = well fitted cell-killing curve with a large enough effect; inconclusive = small, poorly fitted or top-dose-only effect, or effect the other way; inactive = no such curve, though single readings can be large or run the other way.

The compounds below were run on Jar (assay: Confirmatory qHTS for gynecologic anti-cancer compounds from libraries of approved drugs and bioactive compounds). Conditions: gynecologic cancer cell panel viability, ATPlite luminescence, 48 h; series mostly up to 57.6 µM; activity change, negative = viability loss: at the top concentration.
Procedure, shortened: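 ATP-based luminescent viability (ATPlite) after 48 h drug treatment at 37 °C, 5% CO2, across 57.5 uM–0.977 nM in 1:3 steps. Cells seeded at 1,000 per well 16 h beforehand; IC50 values computed, HEK 293T as selectivity control.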
% is scaled to controls: 0 for no effect and ±100 for the full control effect; potency is read from the fitted curve at half-maximal effect.
Also: nearly all actives have a fitted effect of over 55% in size.

Compound | activity change, negative = viability loss | Potency
CNCc1ccc(-c2[nH]c3cc(F)cc4c3c2CCNC4=O)cc1 | 25.3% | –
COc1ccc(-c2nc3ccc(C4=NNC(=O)CC4C)cc3[nH]2)cc1 (stereo not drawn) | – | 21.7 µM (active)
Cn1c(=O)c(F)c(Nc2ccc(I)cc2F)c2c(=O)n(CC(O)CO)cnc21 (stereo not drawn) | -7.62% | –
OC[C@H]1O[C@@H](n2cnc3c(=S)nc[nH]c32)[C@H](O)[C@@H]1O | – | 12.2 µM (active)
Oc1cn2c(n1)Nc1ccc(Cl)c(Cl)c1C2 | 17.7% [at 19.5 µM] | –
Cn1cnc([N+](=O)[O-])c1Sc1ncnc2nc[nH]c12 | – | 27.3 µM (active)
CCN(CC)CCOc1ccc(/C(=C(\Cl)c2ccccc2)c2ccccc2)cc1 | – | 89.1 µM (active)
COc1ccc(CCC(=O)c2c(O)cc(O[C@@H]3O[C@H](CO)[C@@H](O)[C@H](O)[C@H]3O[C@@H]3O[C@@H](C)[C@H](O)[C@@H](O)[C@H]3O)cc2O)cc1O | 29.5% | –
CN1CCN(Cc2ccc(NC(=O)Nc3ccc(Oc4cc(NC(=O)C5CC5)ncn4)cc3)cc2C(F)(F)F)CC1 | – | 19.3 µM (active)
CC(C)Oc1ccc(C(=O)NC(CNC(=O)CN(C)C)Cc2ccc(-c3cn4cccc(C(C)O)c4n3)cc2)cc1Cl (stereo not drawn) | – | 0.172 µM (active)
NC(=O)c1cccc2cn(-c3ccc([C@@H]4CCCNC4)cc3)nc12 | 7.43% | –
CNc1nccc(-c2cccnc2Oc2cc(C(=O)Nc3cccc(C(F)(F)F)c3)ccc2C)n1 | – | 19.3 µM (active)
COC(C(=O)N1Cc2[nH]nc(NC(=O)c3ccc(N4CCN(C)CC4)cc3)c2C1)c1ccccc1 (stereo not drawn) | -23.9% | –
CC1=C(/C=C/C(C)=C/C=C/C(C)=C/C(=O)Nc2ccc(O)cc2)C(C)(C)CCC1 | – | 21.7 µM (active)
CN(C)CC/C=C1\c2ccccc2COc2ccccc21 | -9.39% | –
CCC1=CC2CN(C1)Cc1c([nH]c3ccccc13)[C@@](C(=O)OC)(c1cc3c(cc1OC)N(C)[C@H]1[C@@](O)(C(=O)OC)[C@H](OC(C)=O)[C@]4(CC)C=CCN5CC[C@]31[C@@H]54)C2 (stereo partly drawn) | – | 0.133 µM (active)
Cc1nc(N)ncc1-c1nc(N2CCOCC2)c2sc(C(C)(C)O)cc2n1 | – | 7.69 µM (active)
Nc1ccc(C(=O)Nc2cccc(-c3nc(N4CCOCC4)c4oc5ncccc5c4n3)c2)cn1 | – | 5.44 µM (active)
NC(=O)c1cnc(-c2ccc(C3(N)CCC3)cc2)c(-c2ccccc2)c1 | – | 27.3 µM (active)

Compound | activity change, negative = viability loss | Potency
Fc1cc(-c2cccc3ncc(-c4cnn(C5CCNCC5)c4)nc23)cc(F)c1CN1CCOCC1 | – | 34.3 µM (active)
Cn1cc(-c2[nH]c3cc(NC(=O)[C@H](N)C4CCCCC4)cc4c3c2C=NNC4=O)cn1 | – | 10.9 µM (active)
COc1ccc2c(c1OC)C(=O)O[C@@H]2[C@H]1c2c(cc3c(c2OC)OCO3)CCN1C | – | 30.6 µM (active)
Cc1nc2ccc(CN(C)c3ccc(C(=O)NC(CCC(=O)O)C(=O)O)s3)cc2c(=O)[nH]1 (stereo not drawn) | -20.2% | –
CN(C)CCC(CSc1ccccc1)Nc1ccc(S(=O)(=O)NC(=O)c2ccc(N3CCN(Cc4ccccc4-c4ccc(Cl)cc4)CC3)cc2)cc1[N+](=O)[O-] (stereo not drawn) | – | 8.63 µM (active)
Nc1ccccc1NC(=O)c1ccc(CNc2nccc(-c3cccnc3)n2)cc1 | – | 1.93 µM (active)
CCCCc1oc2ccc(NS(C)(=O)=O)cc2c1C(=O)c1ccc(OCCCN(CCCC)CCCC)cc1 | – | 30.6 µM (active)
CCN(CC)CCCC(C)Nc1c2ccc(Cl)cc2nc2ccc(OC)cc12 (stereo not drawn) | -7.3% | –
Cc1ccn(-c2ccc(-c3ncco3)cc2)c(=O)c1-c1ccc2nc(N)ncc2c1 | -26.5% | –
c1nc2nc(Nc3ccc(N4CCOCC4)cc3)nc(NC3CCCCC3)c2[nH]1 | – | 9.43 µM (active)
C[C@@H](Oc1cc(-c2cnn(C3CCNCC3)c2)cnc1N)c1c(Cl)ccc(F)c1Cl | – | 15.3 µM (active)
Cc1cc(C2CCCCC2)n(O)c(=O)c1 | – | 8.86 µM (active)
COc1cc2c(cc1-c1c(C)noc1C)ncc1[nH]c(=O)n(C(C)c3ccccn3)c12 (stereo not drawn) | – | 27.3 µM (active)
CC1=C(CO)C(=O)O[C@@H]([C@@H](C)[C@H]2CC[C@H]3[C@@H]4C[C@H]5O[C@]56[C@@H](O)C=CC(=O)[C@]6(C)[C@H]4CC[C@]23C)C1 | – | 8.41 µM (active)
CCS(=O)(=O)N1CCN(c2ccc(Nc3ncc(C(N)=O)c(NC4CC4)n3)cc2)CC1 | – | 12.2 µM (active)
COc1ccccc1N1CCN(CC(O)COc2cccc3ccccc23)CC1 (stereo not drawn) | -22.6% | –
CCc1c2c(nc3ccc(O)cc13)-c1cc3c(c(=O)n1C2)COC(=O)[C@]3(O)CC | – | 1.72 µM (active)
CNC(=O)c1ccccc1Nc1nc(Nc2ccc(N3CCOCC3)cc2OC)ncc1Cl | – | 19.3 µM (active)
CC(=O)OC12COC1CC(O)C1(C)C(=O)C(O)C3=C(C)C(OC(=O)C(O)C(NC(=O)OC(C)(C)C)c4ccccc4)CC(O)(C(OC(=O)c4ccccc4)C21)C3(C)C (stereo not drawn) | – | 0.0432 µM (active)
